# ± gives the standard deviation of the averaged measurements. In all, about 33,000 sequences were measured (“E-score (rank enrichment, -0.5 to 0.5)”: median about -0.0043, highest 2% from about 0.24 on). What follows is part of a selection rich in the highest values, with near analogues and random picks from the rest.
# Test system: 2Sp-muMax20 (muMax20 with two 2,6-bis(methyl)pyridine Cys staples)
# Test: PBM 8-mer E-score (E-score (rank enrichment, -0.5 to 0.5)); higher = stronger preferential binding
# Description: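 Protein binding microarray (universal PBM chip covering all 10-mers in fixed probe flanks) with chemically synthesized human Max(13-93) bHLH-LZ analogs (not full-length Max) bearing noncanonical residues (hArg, Tha, Aib, Nle at 65) and aromatic Cys staples. Read-out per 8-mer (and its reverse complement): E-score (rank-based enrichment, -0.5 to 0.5) and Z-score of median probe intensity.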
row,Sequence,PBM 8-mer E-score
1,CCAGAGCC,0.0426 ± 0.067
2,AATCTATC,0.061 ± 0.099
3,ATGGATGC,0.0345 ± 0.13
4,ATCTTAGA,0.0255 ± 0.036
5,AACATGAG,0.0341 ± 0.0065
6,GCACGCGA,0.0689 ± 0.0054
7,ATACATAA,0.0924 ± 0.008
8,CACATGTA,0.312 ± 0.02
9,CACATTAG,0.00777 ± 0.035
10,ACAAGATG,0.115 ± 0.02
11,ATTAACAC,0.306 ± 0.05
12,ATATTCTA,0.244 ± 0.04
13,GCAACGGC,-0.147 ± 0.018
14,CATATTTA,0.228 ± 0.01
15,AATTGGGC,0.183 ± 0.034
16,AAATATTC,0.249 ± 0.043
17,CACGCGCC,0.262 ± 0.027
18,GTGGGGGA,0.0699 ± 0.011
19,ATTTACGA,0.0937 ± 0.12
20,AAGCCATT,-0.0452 ± 0.016
21,AAACATAA,0.289 ± 0.0052
22,GTATTCTA,0.134 ± 0.021
23,GATATATC,0.102 ± 0.037
24,CATTACCC,0.0244 ± 0.022
25,GCATAAGA,0.0752 ± 0.0016

row,Sequence,PBM 8-mer E-score
1,AAGACTAA,0.0726 ± 0.081
2,ATTTTGTA,0.239 ± 0.12
3,ACACGCGC,0.118 ± 0.046
4,ATTACTGA,0.103 ± 0.074
5,AATAATCA,0.0327 ± 0.025
6,ATATCCCG,0.0776 ± 0.056
7,TGTATAAA,0.254 ± 0.018
8,CAGCGAAA,-0.113 ± 0.0075
9,CAGGCATA,0.0998 ± 0.023
10,CGTCGGCA,-0.197 ± 0.056
11,ATGGTGCG,-0.0695 ± 0.038
12,ACATACAG,0.191 ± 0.11
13,ATCTAGTC,-0.00402 ± 0.0038
14,ACATACGA,0.237 ± 0.049
15,AGTATACC,0.0537 ± 0.062
16,CCAAACGA,-0.105 ± 0.068
17,GTGGGCCA,-0.0973 ± 0.051
18,TCATTTCA,0.171 ± 0.068
19,GACTCAGC,-0.176 ± 0.036
20,ATATACTC,0.0166 ± 0.11
21,GATGCGCC,-0.0256 ± 0.014
22,ATTACCCA,0.288 ± 0.037
23,TCGCGCGA,0.265 ± 0.11
24,AGTAATAA,0.0744 ± 0.038
25,CGCTCCTA,-0.177 ± 0.024

row,Sequence,PBM 8-mer E-score
1,CAATAAAA,0.294 ± 0.052
2,ATACATAC,0.0484 ± 0.023
3,ACCCCCAA,-0.142 ± 0.059
4,GAGGGTCC,-0.156 ± 0.027
5,CATGTACA,0.143 ± 0.1
6,AAACTTAT,0.203 ± 0.022
7,AATTATAA,0.3 ± 0.026
8,CTCAAACA,-0.00491 ± 0.013
9,AGGTCTCC,-0.0447 ± 0.033
10,TATCAACA,0.139 ± 0.05
11,ATCATGAT,0.257 ± 0.011
12,ATATTATA,0.268 ± 0.047
13,AACGTGTA,0.0544 ± 0.12
14,ATATTAAC,0.182 ± 0.0085
15,GGAGGTGA,-0.109 ± 0.038
16,TACGTGAA,0.0426 ± 0.043
17,GTGCCCAC,-0.0178 ± 0.036
18,ACTTGATG,0.0152 ± 0.0016
19,CCGTCGAG,-0.0626 ± 0.0034
20,GCTTTTAA,-0.0089 ± 0.0068
21,AAGGTCAT,-0.149 ± 0.0067
22,GATAAAAA,0.17 ± 0.036
23,AGACCCCA,0.284 ± 0.052
24,TGCGCACA,0.124 ± 0.025
25,CTACACTA,0.111 ± 0.081

row,Sequence,PBM 8-mer E-score
1,TAATTATA,0.245 ± 0.027
2,AGATGTGG,0.0241 ± 0.00082
3,ACCGCACT,-0.193 ± 0.07
4,CAAAGGCC,0.0557 ± 0.1
5,AGCGTGTA,0.1194 ± 0.0008
6,AACTACAG,-0.122 ± 0.011
7,AAATAACA,0.182 ± 0.057
8,CTATCCTC,0.0112 ± 0.011
9,ATATATCC,0.285 ± 0.096
10,ACCAAATG,-0.043 ± 0.09
11,AACAAGTT,0.0512 ± 0.042
12,AAAAATAT,0.244 ± 0.024
13,AAGCGGCA,-0.0432 ± 0.047
14,GGTTCAAC,-0.145 ± 0.05
15,TGCATGCA,0.282 ± 0.038
16,ATAACCAG,0.0292 ± 0.0095
17,CTAGAATA,0.108 ± 0.076
18,ACATGTTC,0.161 ± 0.04
19,GTTATAAC,0.16 ± 0.047
20,GCTTACGA,0.0276 ± 0.057
21,GGTCTCAC,0.0156 ± 0.0022
22,AGTACACA,0.196 ± 0.098
23,GTCCTGCA,-0.0516 ± 0.027
24,AATGGGTC,-0.00791 ± 0.0086
25,ACTGTATA,0.213 ± 0.085

row,Sequence,PBM 8-mer E-score
1,GACGAGCA,0.0874 ± 0.014
2,AATGTACG,0.0758 ± 0.021
3,ATGTTAAC,0.322 ± 0.023
4,ATTACAGC,-0.033 ± 0.008
5,ATATGTGG,0.218 ± 0.032
6,ATGAGCAG,0.0835 ± 0.083
7,AGTGCCCG,-0.183 ± 0.011
8,ATATCATA,0.255 ± 0.085
9,TCCAGTAA,0.071 ± 0.076
10,GGATTACC,0.0419 ± 0.024
11,ATTTCAGA,0.0234 ± 0.035
12,CTAGTATA,0.219 ± 0.023
13,GTATGATA,0.342 ± 0.008
14,ATCTACTA,0.263 ± 0.086
15,GGCTCAAC,-0.0877 ± 0.06
16,CAGCACTC,0.0109 ± 0.049
17,CTTAATGC,0.25 ± 0.014
18,CAATATGG,0.244 ± 0.044
19,ATATATGG,0.285 ± 0.018
20,CATATTGC,0.164 ± 0.033
21,ACCCCTCA,0.158 ± 0.055
22,ATATTTCC,0.0705 ± 0.11
23,AATGGGGA,0.112 ± 0.047
24,AAGATATA,0.259 ± 0.022
25,ATATGAGC,0.148 ± 0.011

row,Sequence,PBM 8-mer E-score
1,AGGGCGGC,-0.0202 ± 0.17
2,ATTCTCAA,0.123 ± 0.02
3,AGAGCCAA,0.00188 ± 0.0012
4,ACACAGTG,0.0818 ± 0.048
5,GACGTGAA,-0.25 ± 0.025
6,AGTATAAT,0.307 ± 0.047
7,GCATATTA,0.153 ± 0.0097
8,CTGATTCA,-0.006 ± 0.016
9,CCTCAGAG,-0.228 ± 0.044
10,CGCACGCC,-0.0203 ± 0.1
11,TACGTGGA,0.0461 ± 0.0044
12,GTTGTCTA,0.0499 ± 0.064
13,GCTAGACC,-0.164 ± 0.049
14,CAGTACTA,0.128 ± 0.056
15,CTTGCGCC,-0.148 ± 0.036
16,ATCAATGG,0.0872 ± 0.022
17,ATGCCTAG,0.0159 ± 0.081
18,GCTGAGAC,-0.0936 ± 0.027
19,GAAAGATA,0.0861 ± 0.022
20,CAGTTCGC,-0.0265 ± 0.073
21,ATATATTG,0.221 ± 0.0031
22,CCAGAGAC,-0.05 ± 0.076
23,AGTAATAC,-0.0935 ± 0.039
24,GCATGTTA,0.252 ± 0.095
25,ATATAAAC,0.315 ± 0.054

row,Sequence,PBM 8-mer E-score
1,CGCGTGCC,0.0851 ± 0.061
2,TATCCGCA,0.0196 ± 0.089
3,ATGTAGAG,0.0603 ± 0.063
4,AGTAACAA,0.113 ± 0.089
5,CCACGTTC,-0.0572 ± 0.027
6,AACGCGCC,-0.0607 ± 0.047
7,CCACACTC,0.00608 ± 0.081
8,ATAATTGA,0.2552 ± 0.0018
9,GACCCCAC,0.131 ± 0.021
10,ATGTATTA,0.21 ± 0.014
11,GCTTCAGA,-0.0923 ± 0.073
12,TTACGTAA,0.2354 ± 0.0003
13,ATATCCCC,0.28 ± 0.028
14,CCACGTGG,0.455 ± 0.021
15,ACTATCTC,-0.108 ± 0.18
16,GGAGCAAA,0.0658 ± 0.024
17,TATGGGGA,0.283 ± 0.028
18,AATACGCA,0.286 ± 0.0084
19,GTACGTAA,0.101 ± 0.075
20,CCCCTTCC,-0.00527 ± 0.1
21,AACGCGGC,-0.0876 ± 0.028
22,ATATTAAG,0.16 ± 0.025

# From the supplement of paper PMC12636033
